In the library only some 3.1% were active in any assay of this set; here they are far more common.
VDR inhibitor: vitamin D3 receptor (human) inhibition. P11473. VDR-SRC2-3 peptide fluorescence polarization, 2 h. Potency, µM, hits mostly inhibitors. actives 0.93% (n = 400,000)
Target sequence (P11473 whole entry, looked up): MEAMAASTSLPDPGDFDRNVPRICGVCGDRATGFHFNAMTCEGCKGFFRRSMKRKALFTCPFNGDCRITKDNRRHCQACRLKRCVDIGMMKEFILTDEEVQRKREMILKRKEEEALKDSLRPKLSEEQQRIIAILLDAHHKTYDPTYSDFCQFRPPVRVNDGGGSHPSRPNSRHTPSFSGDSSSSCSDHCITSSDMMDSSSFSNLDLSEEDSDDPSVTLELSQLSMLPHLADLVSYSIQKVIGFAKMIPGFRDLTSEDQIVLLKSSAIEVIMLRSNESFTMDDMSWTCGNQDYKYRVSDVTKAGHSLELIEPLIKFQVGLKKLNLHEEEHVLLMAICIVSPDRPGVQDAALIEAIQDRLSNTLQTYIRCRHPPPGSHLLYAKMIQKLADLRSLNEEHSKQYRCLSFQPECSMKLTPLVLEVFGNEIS
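Fluorescence polarization assay measuring small-molecule disruption of VDR binding to the coregulator peptide SRC2-3. Compounds were pin-transferred (23 nl) into the reagent mix and incubated 2 h at room temperature before reading.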
ASM inhibitor: inhibitors of human secretory acid sphingomyelinase; AID 504937; Potency, µM (titrated, usually from 57.5 µM), actives largely listed as inhibitors; P17405; actives 0.006% (n = 340,000); placental ASM, HMU-PC fluorogenic substrate, 60 min
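Fluorogenic HMU-PC substrate (9 uM final) is turned over by placental ASM in 60 min at 37 C after a 10 min compound preincubation. Reaction ended by alkaline stop (pH 10), with fluorescence read at 386/447 nm.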
TDP1 inh: TDP1 (human) enzyme inhibition | Q9NUW8 | recombinant TDP1, AlphaScreen DNA substrate cleavage | Potency, µM (highest dose often 130 µM), hits mostly inhibitors | actives 0.28% (n = 350,000); note: nearly all actives have a fitted effect of over 40% in size
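Signal: AlphaScreen proximity between streptavidin donor and anti-FITC acceptor beads on intact substrate. Reaction: Tdp1 1 nM, substrate 15 nM final, 5 min RT after 15 min compound preincubation.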
PLK1 PBD block: PLK1 (human) polo-box domain binding inhibition; Plk1 PBD binding of FITC phosphopeptide, fluorescence polarization; actives 2.8% (n = 360,000); Potency, µM, usual class: inhibitors; AID 720504; note: series mostly up to about 57 µM; nearly all actives have a fitted effect of over 65% in size
Tb PFK block: T. brucei PFK enzyme inhibition | AID 485367 | T. brucei PFK, ADP-Glo luminescence | Potency, µM (titrated, usually from 57.5 µM), most hits filed as inhibitors | actives 0.17% (n = 330,000); note: nearly all actives have a fitted effect of over 60% in size
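Luminescent ADP detection (ADP-Glo, two-step: ATP depletion then ADP-to-ATP conversion for luciferase) reported PFK activity after 45 min room-temperature reaction of 1.25 nM enzyme with 0.5 mM F6P and 0.1 mM ATP at pH 8.0.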
Pin1 inhibitor: inhibitors of human Pin1; Q13526; Pin1 FP peptide displacement, HiFluor488, 10 min; Potency, µM (top dose mostly 115 µM), usual class: inhibitors; actives 0.009% (n = 390,000); active = well fitted inhibition curve with a large enough effect in the polarisation, with a control signal flat, not every such curve was filed as active; inconclusive = small, poorly fitted or top-dose-only effect, or effect the other way, or a change in a side signal; inactive = no such curve, though single readings can be large or run the other way; the % refers to the polarisation
Target sequence (Q13526 whole entry, looked up): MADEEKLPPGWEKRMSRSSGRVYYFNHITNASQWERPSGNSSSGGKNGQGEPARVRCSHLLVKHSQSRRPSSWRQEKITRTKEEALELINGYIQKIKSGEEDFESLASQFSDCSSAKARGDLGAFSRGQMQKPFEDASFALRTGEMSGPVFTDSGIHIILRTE
USP1 UbRho: blocks human USP1/UAF1 cleavage of Ub-Rhodamine | actives 50% (n = 50) | shares compounds with VDR inhibitor | Potency, µM (top dose mostly 56.8 µM), usual class: inhibitors | AID 540327 | Ub-Rhodamine cleavage, fluorescence kinetic read
VDR confirm: inhibits human vitamin D receptor, primary hit validation | shares compounds with VDR inhibitor | VDR-coactivator inhibition assay, qHTS confirmation | Potency, µM, hits mostly inhibitors | actives 89% (n = 840) | AID 602199
VDR FP fluor: VDR (human) coactivator binding inhibition, fluorescein polarization. Potency, µM (doses to about 57.1 µM), hits mostly inhibitors. VDR-coactivator binding, fluorescein fluorescence polarization. actives 48% (n = 840). shares compounds with VDR inhibitor
VDR bla: VDR (human) inhibition, cell-based beta-lactamase validation. shares compounds with VDR inhibitor. VDR beta-lactamase reporter cells, FRET ratio; cells co-treated with VDR agonist LG190178. Potency, µM (series often up to 46.1 µM), actives largely listed as inhibitors. actives 23% (n = 840). AID 602202
VDR viability: cytotoxic in counter-screen for VDR inhibitors. shares compounds with VDR inhibitor. cytotoxicity counter-screen, cell viability, qHTS. Potency, µM (titrated, usually from 48.3 µM), hits mostly cytotoxic. actives 18% (n = 840). AID 602204; note: nearly all actives have a fitted effect of over 75% in size
Numbers stand for hits; – = inactive; ? = inconclusive; · = no result shown; [ ] = another dose, or the depositor's remark. Unless noted, calls come from the whole dose curve; as a rule, active = well fitted curve in the direction sought with a large enough effect; inconclusive = small, poorly fitted or top-dose-only effect, or another doubt; inactive = no such curve, though single readings can be large; an effect the other way counts as inactive or inconclusive.

SMILES	VDR inhibitor	ASM inhibitor	TDP1 inh	PLK1 PBD block	Tb PFK block	Pin1 inhibitor	VDR confirm	VDR FP fluor	VDR bla	VDR viability	others
Cc1ccc(-n2[nH]c(C)c(C=Nc3ccc(S(=O)(=O)Nc4nc(C)cc(C)n4)cc3)c2=O)c(C)c1	–	–	–	–	–	–	·	·	·	·
CCOC(=O)COc1ccccc1/C=C\[N+](=O)[O-]	11µM	–	–	7.5µM	?	–	3.4	?	4.6µM	8.2µM
O=C(N[C@@H](Cc1ccccc1)C(=O)CCl)OCc1ccccc1	5.6µM	–	–	30µM	–	–	·	·	·	·	USP1 UbRho=26µM
CC1=NOC(=O)/C1=C\c1ccc(-c2ccc(Cl)cc2Cl)o1	22µM	–	–	0.42µM	?	?	3.8	2.2µM	?	?
CN(C)[C@H]1C(=O)C(C(=O)NCN2CCCC2)=C(O)[C@]2(O)C(=O)C3=C(O)c4c(O)cccc4[C@@](C)(O)[C@H]3C[C@@H]12	32µM	·	?	·	·	·	·	·	·	·	USP1 UbRho=?
Cc1ccc(CN2C(=O)C(=O)c3cc(Br)cc(C)c32)cc1	18µM	·	–	·	·	–	7.1	10µM	–	–
C[C@H]1Cc2c(-c3ccccc3)nc3c(c2CO1)CN(C(=O)NCCc1c[nH]c2ccccc12)CC3	·	·	–[12.3 µM]	·	·	·	·	·	·	·
CCOC(=O)Cn1c(=O)c2c(nc(N3CCOCC3)n2Cc2ccccc2)n(C)c1=O	–	·	–	·	·	–	·	·	·	·
O=C1Nc2ccc(Br)cc2/C1=C/C(=O)c1ccc2c(c1)OCO2	39.8µM	–	·	?	–	–	?	?	?	?
CCc1ccccc1NC(=O)CCS(=O)(=O)c1ccc(Br)cc1	–	–	·	–	–	–	·	·	·	·
COc1cc(NS(=O)(=O)c2ccc(NC(=S)NC(=O)c3sc4ccccc4c3Cl)cc2)nc(OC)n1	–	–	–	?	–	–	·	·	·	·
CCN(CC)c1ccc(N=Cc2ccc([N+](=O)[O-])o2)cc1	?	–	–	–	–	–	7.94	–	–	–
CC#CCN1c2ccccc2[C@]23C[C@@H](C(=O)OC)N(C(=O)CC(C)C)C2=NC(C(=O)OC)=C(C(=O)OC)[C@H]13	·	·	–[12.3 µM]	·	·	·	·	·	·	·
CC(=O)OCOC(=O)CN(CC(=O)OCOC(C)=O)c1ccccc1OCCOc1ccccc1N(CC(=O)OCOC(C)=O)CC(=O)OCOC(C)=O	–	·	·	·	·	·	·	·	·	·
NS(=O)(=O)c1ccc(NC2=CC(=O)C(=O)c3ccccc32)cc1	?	–	·	26.7µM	–	–	14.1	7.94µM	?	?
Cn1ccc2cc(S(=O)(=O)N3CCN(S(=O)(=O)c4c(F)cccc4F)CC3)ccc21	·	·	–	·	·	–	·	·	·	·
C=CCOc1c(Br)cc(/C=C2/C(=O)ON=C2C)cc1OC	45µM	–	·	4.7µM	–	–	9.5	?	–	–
O=[N+]([O-])c1c(Nc2ccccc2O)cc(Cl)c2nonc12	45µM	–	·	3µM	?	?	4.2	?	4.6µM	13µM
CCC1CN(C(=O)N2CCC(C(=O)NCc3cccc(F)c3)CC2)c2cc(C)ccc2O1 (stereo not drawn)	–	·	–	·	·	–	·	·	·	·
COC(=O)CN1CCC(=O)c2ccccc2S1(=O)=O	–	·	–	·	·	–	·	·	·	·
ONC(=Nc1ccc(Cl)cc1)c1ccc(Cl)cc1	–	–	–	–	–	–	·	·	·	·
CCN1C/C(=C/c2cccc([N+](=O)[O-])c2)C(=O)/C(=C/c2cccc([N+](=O)[O-])c2)C1	10µM	–	–	–	–	–	3.36	?	2.06µM	?
CCOC(=O)N1C(=O)[C@](CC)(c2ccccc2)N1C(=O)OCC	79.4µM	–	·	16.8µM	–	–	?	?	–	–
N#C/C(=C\c1cc([N+](=O)[O-])ccc1Cl)C(N)=O	?	–	–	?	–	–	·	·	·	·
O=C(O)c1cc(Nc2cc(Cl)c3nonc3c2[N+](=O)[O-])ccc1O	3.5µM	–	·	4.7µM	–	?	2.7	?	–	–
SMILES	VDR inhibitor	ASM inhibitor	TDP1 inh	PLK1 PBD block	Tb PFK block	Pin1 inhibitor	VDR confirm	VDR FP fluor	VDR bla	VDR viability	others
Cc1cc(C)c(S(=O)(=O)NCCc2sc3nc(-c4ccc(F)cc4)nn3c2C)c(C)c1	–	·	–	·	·	–	·	·	·	·
COc1ccc(CC(=O)NCC2CCCN(Cc3ccc(F)c(OC)c3)C2)cc1 (stereo not drawn)	–	–	·	–	–	–	·	·	·	·
Cc1cc(C)c(S(=O)(=O)/N=C2/C=C(SCC(=O)O)C(=O)c3ccccc32)cc1C	7.94µM	?	–	0.844µM	–	?	4.23	?	–	?
c1ccc(-c2ccc(C3=Nn4c(Cn5nnc6ccccc65)nnc4SC3)cc2)cc1	?	–	–	4.7µM	–	–	14	10µM	–	–
O=C(/C=C/c1cccnc1)c1ccc(F)c(F)c1	45µM	–	–	–	–	–	?	8.9µM	?	?
Nc1cc(S(=O)(=O)Nc2ccccc2Cl)ccc1N1CCCCC1	?	–	–	2.38µM	–	–	7.08	7.08µM	–	–
c1ccc(-c2nn3c(Cn4cnc5ccccc54)nnc3s2)cc1	?	–	–	7.5µM	–	–	20	7.1µM	–	–
CC(=O)Nc1sc(N/N=C\c2ccccc2)nc1-c1cccs1	32µM	–	–	?	–	–	3.4	?	–	–
CCOC(=O)N1CCN(C(=O)c2ccc3c(c2)NC(=O)/C(=C\c2ccc(OC)c(OC)c2)S3)CC1	?	–	–	–	–	?	·	·	·	·
C#CCOc1c(Cl)cc(/C=C2/C(=O)ON=C2C)cc1OCC	?	–	·	6µM	–	–	7.9	7.9µM	–	–

Bioassay records as filed in PubChem.
